{
  "source": "PubChem BioAssay (EPA / NIEHS)",
  "note": "The source made the active and inactive calls. How the source made its calls: active means hit-call score of the fitted dose curve at least 0.9, where 1 is the maximum; inactive means score below 0.9.",
  "data": [
    {"experiment": "ATG_TA_CIS: Attagene CIS-FACTORIAL HepG2 Assay for human TA Basal Promoter (AID 2282964)", "conditions": "HepG2 Attagene CIS-factorial TA basal promoter reporter; actives raise or lower the signal", "protocol": "ATG_CIS is a cell-based, multiplexed-readout assay that uses HepG2, a human liver cell line, with measurements taken at 24 hours after chemical dosing in a 24-well plate.ATG_TA_CIS is one of 52 assay component(s) measured or calculated from the ATG_CIS assay. It is designed to make measurements of mRNA induction, a form of inducible reporter, as detected with fluorescence intensity signals by Reverse transcription polymerase chain reaction (RT-PCR) and Capillary electrophoresis technology.Data from the assay component ATG_TA_CIS was analyzed into 1 assay endpoint. This assay endpoint, ATG_TA_CIS, was analyzed with bidirectional fitting relative to DMSO as the negative control and baseline of activity. Using a type of inducible reporter, measures of mRNA for gain or loss-of-signal activity can be used to understand the background control at the transcription factor-level as they relate to the gene . Furthermore, this assay endpoint can be referred to as a secondary readout, because this assay has produced multiple assay endpoints where this one serves a background control function. To generalize the intended target to other relatable targets, this assay endpoint is annotated to the background measurement intended target family, where the subfamily is internal marker.\nHuman liver HepG2 cells are transiently transfected with multiple reporter transcription units (MRTUs) in 6-well plates using FuGene 6 reagent (Roche; 3 ml FuGene/1 mg DNA). The MRTU constructs are regulated by a cis-regulating element (promoter). […] A major difference between the CIS and TRANS system is that in CIS activities of endogenous TFs are measured, whereas the TRANS assay evaluates changes in activities of exogenous, chimeric NR-Gal4 proteins. […] At the end of 24 hour incubation, total RNA was isolated using TriZol reagent (Invitrogen). The isolated RNA is then reverse-transcribed using oligo(dT) primer and Mo-MLV reverse transcriptase (Invitrogen) with DNAse I (Ambion) treatment for 30 min. The one-tenth of the produced cDNA was amplified by PCR using Taq DNA polymerase (Invitrogen) and two reporter sequence-specific primers. The PCR products were fluorescently labeled by primer extension with 6-arboxyfluorescein (6-FAM) 5'-labeled reporter sequence-specific primer (2 min at 95 C, 20 s at 68 C and 10 min at 72 C) and these products were digested with 5U of HpaI (New England Biolabs) for 2h at 37 C. The fragments were purified using Qiaquick PCR columns (Qiagen), analyzed on an ABI 3130xL genetic analyzer (Applied Biosystems) with peak positions identified by using a set of X-rhodamine (ROX)-labeled MapMarker1000 molecular weight standards (BioVentures). The raw capillary electrophoresis data was processed using Attagraph software (Attagene).", "values": [
      {"smiles": "FC(F)(F)C(F)(C(F)(F)F)C(F)(F)C(F)(F)CC1CO1", "note": "(stereo not given)", "outcome": "inactive"},
      {"smiles": "CC(=O)CCc1ccc2c(c1)OCO2", "outcome": "inactive"},
      {"smiles": "c1ccc(OP(Oc2ccccc2)Oc2ccccc2)cc1", "outcome": "inactive"},
      {"smiles": "c1ccc2c(c1)sc1ccccc12", "outcome": "inactive"},
      {"smiles": "CCCCC(CC)COC(=O)c1c(Br)c(Br)c(Br)c(Br)c1C(=O)OCC(CC)CCCC", "note": "(stereo not given)", "outcome": "inactive"},
      {"smiles": "CCOS(=O)(=O)OCC", "outcome": "inactive"},
      {"smiles": "COP(=O)(CCC(=O)NCO)OC", "outcome": "inactive"},
      {"smiles": "CC1=C(C(=O)Nc2ccccc2)S(=O)(=O)CCO1", "outcome": "inactive"},
      {"smiles": "O=NN1CCCC1", "outcome": "inactive"},
      {"smiles": "CCCCN(CCCC)SN(C)C(=O)Oc1cccc2c1OC(C)(C)C2", "outcome": "inactive"},
      {"smiles": "CC1(C)CN=C(NN=C(/C=C/c2ccc(C(F)(F)F)cc2)/C=C/c2ccc(C(F)(F)F)cc2)NC1", "AC50": "3.76 µM (active)"},
      {"smiles": "OCC(F)(F)OC(F)(F)C(F)(F)OC(F)(F)C(F)(F)OC(F)(F)F", "outcome": "inactive"},
      {"smiles": "CC(C)(C)c1ccc(O)cc1", "outcome": "inactive"},
      {"smiles": "O=S1(=O)OCC2C(CO1)C1(Cl)C(Cl)=C(Cl)C2(Cl)C1(Cl)Cl", "note": "(stereo not given)", "outcome": "inactive"},
      {"smiles": "ClC(Cl)(Cl)c1ccccc1", "outcome": "inactive"},
      {"smiles": "O=S(=O)(F)C(F)(F)C(F)(F)C(F)(F)C(F)(F)C(F)(F)C(F)(F)C(F)(F)C(F)(F)F", "outcome": "inactive"},
      {"smiles": "CC(Cl)CN(C)C", "note": "(stereo not given)", "outcome": "inactive"},
      {"smiles": "OCC1CO1", "note": "(stereo not given)", "outcome": "inactive"},
      {"smiles": "CCOP(=S)(OCC)SCSCC", "outcome": "inactive"},
      {"smiles": "O=[N+]([O-])c1cc(Cl)ccc1Cl", "outcome": "inactive"},
      {"smiles": "CCNc1nc(Cl)nc(NC(C)(C)C)n1", "outcome": "inactive"},
      {"smiles": "CCOP(=O)(O)C(N)=O", "outcome": "inactive"},
      {"smiles": "O=P1(N(CCCl)CCCl)NCCCO1", "note": "(stereo not given)", "outcome": "inactive"},
      {"smiles": "CCOc1ccc(C(C)(C)COCc2cccc(Oc3ccccc3)c2)cc1", "outcome": "inactive"},
      {"smiles": "CCCCc1ccccc1", "outcome": "inactive"},
      {"smiles": "COCCOCCO", "outcome": "inactive"},
      {"smiles": "N#Cc1ccc(O)cc1", "outcome": "inactive"},
      {"smiles": "Cc1ccc([N+](=O)[O-])cc1C", "outcome": "inactive"},
      {"smiles": "NC(=O)C(F)(F)C(F)(F)F", "outcome": "inactive"},
      {"smiles": "CC(=O)c1ccc(-c2ccccc2)cc1", "outcome": "inactive"},
      {"smiles": "CC(Cc1ccc(OCC(=O)O)cc1)NCC(O)c1csc(C(F)(F)F)n1", "note": "(stereo not given)", "outcome": "inactive"},
      {"smiles": "O=S(=O)(c1ccc(O)cc1)c1ccc(O)cc1", "outcome": "inactive"},
      {"smiles": "c1ccc2c(c1)Nc1ccccc1S2", "outcome": "inactive"},
      {"smiles": "NNC(N)=S", "outcome": "inactive"},
      {"smiles": "O=C(CBr)OCc1ccccc1", "outcome": "inactive"},
      {"smiles": "Nc1ccc(Cl)cc1", "outcome": "inactive"},
      {"smiles": "Clc1ccc(Oc2ccccc2)cc1", "outcome": "inactive"},
      {"smiles": "Cc1c([N+](=O)[O-])cc2c(c1[N+](=O)[O-])C(C)(C)CC2(C)C", "outcome": "inactive"},
      {"smiles": "Cc1ccc(N)cc1N", "outcome": "inactive"},
      {"smiles": "CC(O)C#N", "note": "(stereo not given)", "outcome": "inactive"}
    ]}
  ]
}
